HIF-2a block: inhibitors of HIF-2a; 786-0 RCC cells HIF-2a reporter, luciferase luminescence, overnight; inhibition, % at 18.8 µM; hit rate 0.72% among 360,000; AID 624352;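 active = inhibition of the luminescence signal of 40% or more relative to plate controls, in a single-dose primary screen at 18.75 µM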
Shn3 inh set2: Schnurri-3 reporter inhibition in Clone20 osteoblasts; Clone20 osteoblast Shn3 3'UTR firefly luciferase, 24 h; inhibition, % at 12.5 µM; hit rate 0.52% among 360,000; AID 588674;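 active = mean inhibition of at least 75% with every replicate also reaching 75%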;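 also: 0% = median of neutral control wells and 100% = pilot-screen positive control compound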
TWEAK Fn14 block: inhibitors of TWEAK-Fn14 interaction signaling. hit rate 2% among 360,000. inhibition, % at 10 µM. TWEAK-stimulated Fn14 reporter cells, luciferase luminescence, 8 h; in the data active = inhibition above about 50%
EBV LMP1 NFkB: inhibitors of Epstein-Barr LMP1-induced NF-kappaB reporter | inhibition, % at 12.5 µM | AID 504558 | hit rate 0.69% among 350,000 | LMP1-induced NF-kappaB luciferase reporter cells, luminescence; in the data active = inhibition above about 41%;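 also: 0% = neutral control wells and 100% = reference inhibitor control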
TROY signal inh: TROY signaling inhibition; Q293 LMP1-TROYcd NF-kB luciferase reporter, 4 h; inhibition, % at 10 µM; hit rate 0.98% among 360,000; AID 1347056;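 active = compounds whose plate-normalised and pattern-corrected inhibition of the luciferase reporter signal at the single screening dose is 50% or more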
TRPM1 prom inh: reduces MITF-dependent TRPM1 promoter luciferase signal; SK-MEL-5 TRPM1 promoter luciferase, 24 h; inhibition, % at 12.5 µM; hit rate 0.83% among 330,000; AID 488899;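 active = mean inhibition across replicates of 60% or more, whatever share of single replicates reaches that level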
Active calls of the source: *; / = not tested or not shown; ! = not confirmed by another sample. Most compounds without a hit are left out; they make up all but 3.4% or so of the library.

SMILES	HIF-2a block	Shn3 inh set2	TWEAK Fn14 block	EBV LMP1 NFkB	TROY signal inh	TRPM1 prom inh
CC(=O)C1CCC2(O)C3CCC4=CC(=O)CCC4(C)C3CCC12C (centres undefined)	3.6	-2.3	-5.1	3.3	-5.7	3.9
CC[n+]1c(/C=C/C=C/c2ccc(N(C)C)cc2)sc2ccccc21	-19.5	83.7	56.2*	38.7	51.9*	71.0*
CN1CCN(c2cn[nH]c(=O)c2Cl)CC1	12.3	-23.2	1.9	4.4	-37.4	9.2
COc1ccc(Br)cc1CN1CCN(C(=O)Cc2ccccc2)CC1	20.5	3.2	82.0*	-7.6	/	17.6
N#Cc1ncc(N=Cc2ccc(N(CCCl)CCCl)cc2)s1	8.0	21.8	52.7*	59.2*	21.1	10.0
C=CCN1C(=O)NC(=O)/C(=C\c2ccc(-c3ccccc3[N+](=O)[O-])o2)C1=O	33.9	38.1	25.6	-5.7	20.0	33.0
CC1=C(N2CC2)C(=O)C(CO)=C(N2CC2)C1=O	88.5*	95.7*	28.5	88.8*	-3.1	106.2*
CC(=O)O[C@@H]1CC[C@]2(C)C3CC[C@]4(C)C(=O)[C@H](O)CC4C3[C@@H](OC(C)=O)C[C@H]2C1 (some centres undefined)	19.0	-20.8	52.8*	6.7	30.3	11.4
Cc1cc(OC(C)C(=O)N[C@H](C(=O)O)c2ccccc2)c2c3c(c(=O)oc2c1)CCC3 (some centres undefined)	-0.7	-2.0	-2.5	-4.3	-9.7	2.8
O=c1[nH]c(O)c(N=Nc2ccc([N+](=O)[O-])cc2)c(=O)[nH]1	7.0	-12.5	-0.3	2.4	3.2	52.3
CN(Cc1cccc(-c2cccnc2)c1)C(=O)Oc1ccc([N+](=O)[O-])cc1	-10.8	/	83.3*	/	55.7*	/
Cc1c(N=Nc2c(O)[nH]c(=S)[nH]c2=O)c(=O)n(-c2ccccc2)n1C	21.2	9.8	-9.4	5.8	13.2	8.3
O=C(N/N=C/c1c(O)n(-c2cccc3ccccc23)c(=O)[nH]c1=O)c1ccncc1	13.3	-11.4	2.9	0.6	-0.5	-8.5
Nc1c(C(=O)NCc2ccco2)c2nc3ccccc3nc2n1Cc1ccccc1	12.8	4.5	50.1*	2.1	43.3	16.0
Nc1ccncc1Cl	12.2	11.7	-2.7	8.2	-16.8	/
O=C(NC1CCCCC1)N1Cc2cc(-c3ccccc3)ccc2-n2nncc2C1	-7.2	-4.0	-9.8	/	11.3	/
COC(=O)C(O)(c1ccc(NC(=S)NC(=O)c2ccc(Cl)cc2Cl)c(C)c1)C(F)(F)F (centres undefined)	12.1	9.4	55.6*	9.7	63.7*	10.1
O=C(Nc1nc(-c2ccccc2)c(-c2ccccc2)s1)c1ccc(S(=O)(=O)N(CCCl)CCCl)cc1	14.3	24.8	-28.6	10.9	-3.1	3.5
COc1c2c(cc3c1OCO3)CCN(C)C2	7.9	-12.7	-12.9	79.0*	2.9	-1.5
O=P1(N(CCCl)CCCl)NCCCO1 (centres undefined)	4.4	-7.2	3.1	85.4*	6.6	-7.8
Cc1cc(O)c2c(c1)C(=O)C13C(=C2O)C(=O)[C@H]2[C@@H](O)[C@@H]1[C@H]1[C@H](O)[C@@H]3C(=O)C3=C(O)c4c(O)cc(C)cc4C(=O)C312 (some centres undefined)	-17.7	58.1	71.7*	12.0	7.5	35.2
Cc1ccc(S(=O)(=O)N2CCN(C(=O)COC(=O)Cc3ccccc3)CC2)c(C)c1	0.3	-10.4	6.7	-3.5	19.7	0.9
CCCCn1c(NS(=O)(=O)c2ccc(C)cc2)c(C(=O)OCC)c2nc3ccccc3nc21	3.6	-8.8	57.9*	-3.7	62.9*	1.4
COC(=O)C12CCc3cc(OC)ccc3C1=CC(=O)C2 (centres undefined)	5.8	47.3	13.8	-0.2	0.8	/
Oc1cc(Cl)ccc1Oc1ccc(Cl)cc1Cl	-1.5	8.7	49.8	-3.9	51.1*	-5.4
SMILES	HIF-2a block	Shn3 inh set2	TWEAK Fn14 block	EBV LMP1 NFkB	TROY signal inh	TRPM1 prom inh
COc1cc2c(cc1OC)C1C(=O)c3ccc4c(c3OC1CO2)CC(C(C)C)O4 (centres undefined)	-24.4	85.1*	49.4	16.6	32.6	40.0
O=c1[nH]c(=S)[nH]c(O)c1N=Nc1ccc(SC(F)F)cc1	-370.2	-48.2	58.2*	21.2	17.7	-16.6
CCOC(=O)[C@@H]1[C@H]2COc3ccc(Br)cc3[C@@H]2N2C(=O)N(c3cccc(C)c3)C(=O)[C@]12C	10.6	11.1	-11.9	-4.3	-5.6	4.7
CN(c1ccccc1)P(=O)(N1CC1)N1CC1	7.9	5.2	25.4	8.1	13.2	-7.1
CC[C@@H]1c2ccccc2[C@@H]2CC[C@H]1N2c1ccccc1	16.2	/	/	/	/	/
CC12CC[C@H]3[C@@H](CCC4(O)C[C@H](O)CCC34/C=N/NC(=O)c3ccccc3F)C1(O)CCC2C1=CC(=O)OC1 (some centres undefined)	-3.8	/	95.4*	1.9	-12.8	-15.1
CC[n+]1c(-c2ccccc2)c2cc(N)ccc2c2ccc(N)cc21	2.4	39.7	95.1*	5.7	52.6*	/
CCOC(=O)C1C(=O)NC2(C)CC1c1cc(OC)ccc1O2 (centres undefined)	3.8	89.4*	-7.1	-4.9	-21.6	2.0
O=C(OC1CCN(CCCl)CC1)C(c1ccccc1)c1ccccc1	13.0	93.3*	0.3	51.1*	-14.2	38.5
CCCCCCOc1ccc(CN2CCN(CC)CC2)cc1	-79.1	-16.3	65.9*	13.2	60.3*	-65.3
O=C1CN=C(c2ccc[nH]2)c2cc(Cl)ccc2N1	0.3	-185.5	44.2	56.9*	9.1	-11.2
COC(COC(N)=O)C1=C(N2CC2)C(=O)C(C)=C(N2CC2)C1=O (centres undefined)	-4.6	70.3	-5.9	-6.0	2.5	-2.7
C=C(C)CSc1nnc([C@@H](N)Cc2c[nH]c3ccccc23)o1	2.9	-7.4	-2.5	-2.9	-12.2	2.9
COc1cc(C=C2C(=O)NC(=O)NC2=O)ccc1OCc1ccc([N+](=O)[O-])cc1	-203.1	-54.0	-2.0	-23.6	-19.6	-66.9
S=C=Nc1cccc(C2(N3CCCCC3)CCCCC2)c1	-14.9	-3.8	-3.2	-12.3	-4.6	75.0*
COc1ccc(-n2nnnc2C(CCc2ccccc2)N2CCC(n3c(=O)[nH]c4ccccc43)CC2)cc1 (centres undefined)	-48.6	19.7	93.7*	/	71.7*	/

Compound activity deposited in PubChem BioAssay by several laboratories.
